# Source: PubChem BioAssay (NCI)
# “And” between values parts separate entries of the source, which are not always exact repeats. Equal values may be shown once. The panel holds about 83,000 compounds, 20% with a hit somewhere; the sample as a whole holds those more often.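 Growth was measured after 48 h exposure to one concentration of compound in 96-well plates. Values under 10 count as active.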 The source made the active and inactive calls.
# Columns and labels:
# Assay in all cases: NCI-60 one-dose screen, 48 h (100 = growth as untreated, 0 = no growth, -100 = all killed)
# Details in all cases: 10 µM unless noted
# [1] = tested on: SR leukemia
# [2] = tested on: RPMI-8226 leukemia
# [3] = tested on: OVCAR-8 ovarian
# [4] = tested on: OVCAR-5 ovarian
# [5] = tested on: OVCAR-4 ovarian
# [6] = tested on: IGROV1 ovarian
# [7] = tested on: OVCAR-3 ovarian
# [8] = tested on: HS 578T breast
# [9] = tested on: NCI/ADR-RES ovarian
# [10] = tested on: T-47D breast
# [11] = tested on: BT-549 breast
# [12] = tested on: MDA-MB-435 melanoma
# [13] = tested on: SW-620 colon
# [14] = tested on: MCF7 breast
# [15] = tested on: HCT-116 colon
# [16] = tested on: HCC-2998 colon
# [17] = tested on: KM12 colon
# [18] = tested on: SK-OV-3 ovarian
Structure (SMILES),growth [1],growth [2],growth [3],growth [4],growth [5],growth [6],growth [7],growth [8],growth [9],growth [10],growth [11],growth [12],growth [13],growth [14],growth [15],growth [16],growth [17],growth [18]
CCN(CC)CCOc1ccc(/C=N/Nc2nc3c([nH]2)c(=O)n(C)c(=O)n3C)cc1,102% (inactive) and 96.8% (inactive),90.7% (inactive) and 108% (inactive),107% (inactive) and 104% (inactive),117% (inactive) and 89.7% (inactive),107% (inactive) and 105% (inactive),110% (inactive) and 91.2% (inactive),114% (inactive) and 94.8% (inactive),106% (inactive) and 105% (inactive),118% (inactive) and 106% (inactive),89.7% (inactive) and 96.3% (inactive),105% (inactive) and 96.1% (inactive),104% (inactive) and 105% (inactive),108% (inactive) and 104% (inactive),81.5% (inactive) and 74.6% (inactive),98.3% (inactive) and 103% (inactive),102% (inactive) and 111% (inactive),109% (inactive) and 106% (inactive),–
COc1c(/C(C)=N/N=c2sc(C(C)=O)nn2-c2ccc(Cl)cc2)c(Oc2ccccc2)c(OC)c2occc12,107% (inactive) and 104% (inactive),107% (inactive) and 96.3% (inactive),102% (inactive),–,102% (inactive) and 97.9% (inactive),102% (inactive) and 94.5% (inactive),102% (inactive),103% (inactive),96.5% (inactive) and 99.7% (inactive),98.7% (inactive) and 76.5% (inactive),115% (inactive) and 103% (inactive),103% (inactive) and 104% (inactive),102% (inactive) and 92.8% (inactive),99.9% (inactive) and 88.3% (inactive),96.4% (inactive) and 77.8% (inactive),107% (inactive) and 110% (inactive),93.7% (inactive) and 96.5% (inactive),–
COc1cc2nc(N3CCN(C(=O)C4COc5ccccc5O4)CC3)nc(N)c2cc1OC (configuration not stated),70.4% (inactive) and 83.6% (inactive),100% (inactive) and 86.9% (inactive) and 102% (inactive),91.7% (inactive) and 94.7% (inactive) and 101% (inactive),–,92.4% (inactive) and 93.2% (inactive) and 98.9% (inactive),93.4% (inactive) and 109% (inactive) and 95.6% (inactive),107% (inactive) and 109% (inactive) and 103% (inactive),93.7% (inactive) and 118% (inactive),93.9% (inactive) and 97.6% (inactive) and 110% (inactive),91.2% (inactive) and 93.6% (inactive) and 96% (inactive),86.9% (inactive) and 96.6% (inactive) and 105% (inactive),96.5% (inactive) and 90.2% (inactive) and 92.2% (inactive),92% (inactive) and 97.7% (inactive) and 109% (inactive),91.7% (inactive) and 95.2% (inactive) and 101% (inactive),105% (inactive) and 79.8% (inactive) and 104% (inactive),102% (inactive) and 105% (inactive) and 108% (inactive),103% (inactive) and 99.6% (inactive) and 102% (inactive),114% (inactive) and 103% (inactive) and 105% (inactive)
O=C1OC2(c3ccccc31)c1ccc(O)c(O)c1Oc1c2ccc(O)c1O,-17.7% (active) and 101% (inactive),113% (inactive) and 109% (inactive),107% (inactive),–,89.7% (inactive) and 108% (inactive),–,98.7% (inactive) and 107% (inactive),112% (inactive) and 132% (inactive),107% (inactive) and 104% (inactive),106% (inactive) and 99.5% (inactive),118% (inactive),112% (inactive) and 130% (inactive),105% (inactive) and 113% (inactive),109% (inactive) and 105% (inactive),110% (inactive) and 102% (inactive),104% (inactive) and 109% (inactive),–,106% (inactive) and 98.8% (inactive)
COc1ccc(Cn2c(NCCN=C(N)N)nc(=O)n(Cc3ccc(F)cc3)c2=O)cc1,85.5% (inactive),87.9% (inactive) and 92.2% (inactive),–,89.9% (inactive) and 95.8% (inactive),101% (inactive) and 92.5% (inactive),90.3% (inactive) and 103% (inactive),96.5% (inactive) and 104% (inactive),87.5% (inactive) and 66.2% (inactive),114% (inactive) and 103% (inactive),91.4% (inactive) and 87.7% (inactive),86.9% (inactive) and 70.2% (inactive),100% (inactive) and 109% (inactive),101% (inactive) and 95.1% (inactive),93.3% (inactive) and 93% (inactive),88.7% (inactive) and 98.3% (inactive),104% (inactive) and 102% (inactive),114% (inactive) and 106% (inactive),98.8% (inactive) and 96.2% (inactive)
CCNC(=O)Nc1ccc(-c2nc3c(c(N4CCOC[C@@H]4C)n2)CCN(C2COC2)C3)cc1,47.9% (inactive) and 11.8% (inactive),23.3% (inactive) and 6.21% (active),–,46.7% (inactive) and 23.1% (inactive),23.1% (inactive) and -13% (active),15.2% (inactive) and -12.9% (active),40.4% (inactive) and 16% (inactive),1.21% (active),90.4% (inactive) and 12.4% (inactive),-12.4% (active) and -25.3% (active),28.9% (inactive) and -1.93% (active),32.9% (inactive) and 0.798% (active),62.2% (inactive) and 14% (inactive),15.6% (inactive) and 11.8% (inactive),58.9% (inactive) and 28.5% (inactive),50% (inactive),–,13.9% (inactive) and -35% (active)
CN(C)c1ccc(/C=C(\C#N)c2ccccc2)cc1,-18.5% (active) and 14.1% (inactive) and 8.15% (active),-23% (active) and 37.2% (inactive) and 10.1% (inactive),26.9% (inactive) and 43.7% (inactive) and 38% (inactive),–,48.4% (inactive) and 61.8% (inactive) and 78.6% (inactive),-39.9% (active) and 52.4% (inactive) and 43.5% (inactive),-57.9% (active) and 11.6% (inactive) and -12.2% (active),28.3% (inactive) and 56.2% (inactive) and 28.9% (inactive),-41.2% (active) and 13.3% (inactive) and 20.9% (inactive),39.5% (inactive) and 36.1% (inactive) and 29.8% (inactive),51.3% (inactive) and 52.8% (inactive) and 49.5% (inactive),-44.1% (active) and -7.42% (active) and -26.3% (active),18.1% (inactive) and 33.3% (inactive) and 21.8% (inactive),–,17.4% (inactive) and 27.1% (inactive) and 19.8% (inactive),-28.9% (active) and 68.2% (inactive) and 47.7% (inactive),–,30.9% (inactive) and 32.4% (inactive) and 29.9% (inactive)
N#CC(C#N)=C/C=C/c1cccc([N+](=O)[O-])c1,-3.67% (active) and 3.74% (active),-16.2% (active) and -9.65% (active),-22.1% (active) and -35.4% (active),–,31.9% (inactive) and 21.2% (inactive),24% (inactive) and -7.91% (active),-9.85% (active) and -42.4% (active),-9.4% (active) and -4.55% (active),5.66% (active) and -10.2% (active),39.1% (inactive) and 17% (inactive),57.1% (inactive),6.2% (active) and -53.1% (active),2.75% (active) and -71.6% (active),32.4% (inactive) and 18% (inactive),-64.6% (active) and -91.7% (active),-79.1% (active) and -79.8% (active),8.85% (active) and -76.4% (active),55.6% (inactive) and 35.8% (inactive)
CC1(C)[C@@H](OC(=O)CCC(=O)O)CC[C@]2(C)[C@H]3C(=O)C=C4[C@@H]5C[C@@](C)(C(=O)O)CC[C@]5(C)CC[C@@]4(C)[C@]3(C)CC[C@@H]12,94.3% (inactive) and -13% (active),104% (inactive) and -42.2% (active),106% (inactive) and -14.1% (active),–,87.9% (inactive) and -0.335% (active),105% (inactive) and -35.8% (active),99.7% (inactive) and -94% (active),112% (inactive) and -12.9% (active),107% (inactive) and -0.161% (active),90.6% (inactive) and 2.63% (active),99.7% (inactive) and -32.4% (active),98.8% (inactive) and -47.7% (active),109% (inactive) and -37.2% (active),91.2% (inactive) and 6.18% (active),95.4% (inactive) and -58.8% (active),103% (inactive) and -71.7% (active),97% (inactive) and -73.1% (active),102% (inactive) and -64.1% (active)
